Bioassay records: PubChem BioAssay, National Center for Advancing Translational Sciences (NCATS)
A selection: hits, their analogues and other compounds. The true share with any hit is near 3.3%.
RE007 growth inh: qHTS Assay for Inhibitors of the HIV-1 protein Vpr | S. pombe RE007 Vpr strain, BacTiter-Glo ATP luminescence, 24 h | Potency, µM (highest dose often 92.2 µM), inactives show top-dose activity change, negative = less growth, usual class: inhibitors | 0.21% of 360,000 active | AID 651644, 2012; active = well fitted falling curve with a large enough effect; inconclusive = small, poorly fitted or top-dose-only effect; inactive = no such curve, though single readings can be large or run the other way; also: nearly all actives have a fitted effect of over 50% in size
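Fission yeast strain RE007, carrying one chromosomally integrated HIV-1 vpr copy, was seeded at OD 0.01 in PMG+AL medium with 23 nL pinned compound. After 24 h at 30 °C and 99% humidity, viability was read by BacTiter-Glo luminescence.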
LmPK inhibitor: qHTS Assay for Inhibitors of Leishmania Mexicana Pyruvate Kinase (LmPK). Q27686. Potency, µM (titrated, usually from 57.5 µM), for inactives: at the highest dose activity change, negative = inhibition, most hits filed as inhibitors. 0.37% of 290,000 active. purified LmPK, Kinase-Glo ATP luminescence, 1 h
Target sequence (Q27686 whole entry, looked up): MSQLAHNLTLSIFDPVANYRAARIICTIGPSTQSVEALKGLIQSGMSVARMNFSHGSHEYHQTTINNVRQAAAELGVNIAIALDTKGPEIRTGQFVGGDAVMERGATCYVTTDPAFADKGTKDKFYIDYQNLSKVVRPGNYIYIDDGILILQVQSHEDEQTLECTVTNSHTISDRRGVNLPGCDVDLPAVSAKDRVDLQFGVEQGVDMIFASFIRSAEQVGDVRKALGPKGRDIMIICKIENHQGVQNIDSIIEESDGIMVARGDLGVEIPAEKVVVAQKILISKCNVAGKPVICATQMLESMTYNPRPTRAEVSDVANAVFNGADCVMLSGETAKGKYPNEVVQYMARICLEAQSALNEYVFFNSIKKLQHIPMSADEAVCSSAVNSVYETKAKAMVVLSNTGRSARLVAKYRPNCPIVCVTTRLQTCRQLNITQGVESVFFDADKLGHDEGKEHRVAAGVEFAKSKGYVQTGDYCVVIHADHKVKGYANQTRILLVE
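Pyruvate kinase activity monitored as ATP production (luciferase luminescence). Conditions: 0.1 nM enzyme, 0.5 mM PEP, 0.1 mM ADP, 1 h, RT; normalized against uninhibited and no-enzyme wells.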
TbPYK inhibitor: qHTS of Trypanosoma Brucei Inhibitors; pyruvate kinase (Trypanosoma brucei), Q57TT1; TbPYK enzyme, Kinase-Glo Plus ATP luminescence, 45 min; Potency, µM (highest dose often 76.8 µM), inactives show at the highest dose activity, negative = inhibition, usual class: inhibitors; 0.12% of 410,000 active; AID 624173, 2012; also: nearly all actives have a fitted effect of over 50% in size
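Quantitative HTS: titrated library compounds versus trypanosomal pyruvate kinase in TEA buffer (pH 7.2) containing KCl, MgCl2, BSA and Tween-20. Reactions were initiated with ADP, 130 uM final. Kinase-Glo Plus luminescence was read after 45 min at RT.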
FBPA Giardia inh: qHTS Assay for Inhibitors of Fructose-1,6-bisphosphate Aldolase from Giardia Lamblia | A8B2U2 | purified Giardia FBPA | Potency, µM (series often up to 59.6 µM), without a hit: at the highest dose activity, negative = inhibition, usual class: inhibitors | 0.71% of 290,000 active; also: nearly all actives have a fitted effect of over 55% in size
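Giardia FBPA (40 nM reagent) was preincubated 10 min at RT with compound (up to 57.5 uM final), then substrate plus GAPDH/TPI/NAD/arsenate coupling system with diaphorase/resazurin was added; resorufin fluorescence (525/598 nm) was read after 20 min.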
Sm TGR block: qHTS Assay for the Inhibitors of Schistosoma Mansoni Peroxiredoxins | Schistosoma mansoni thioredoxin glutathione reductase (TGR), Q962Y6 | purified TGR, DTNB reduction, TNB absorbance 405 nm | Potency, µM (titrated, usually from 114 µM), inactives show at the highest dose activity change, negative = inhibition, actives largely listed as inhibitors | 3% of 360,000 active; also: nearly all actives have a fitted effect of over 60% in size
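First, TGR (20 nM dispensed) and NADPH were mixed with compound. Second, a 15 min room-temperature incubation followed. Third, further NADPH and then DTNB were added to start the reaction. Finally, TNB absorbance was monitored kinetically.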
* hit, by the source's call; [ ] = remark or other dose. Unless noted, calls follow the shape of the dose curve; as a rule, active = well fitted curve in the direction sought with a large enough effect; inconclusive = small, poorly fitted or top-dose-only effect, or another doubt; inactive = no such curve, though single readings can be large; an effect the other way counts as inactive or inconclusive. % is scaled to controls: 0 for no effect and ±100 for the full control effect; potency is read from the fitted curve at half-maximal effect.

Cc1cc(/C=C2\C(=O)NC(=O)N(c3ccc(Cl)cc3)C2=O)c(C)n1C was read as RE007 growth inh -1.4%, LmPK inhibitor 1.4%, TbPYK inhibitor -1.0% and FBPA Giardia inh -6.5%.
Screening Cn1cc(C(N)=O)c2ccccc21 returned RE007 growth inh -0.5%, LmPK inhibitor 3.5%, TbPYK inhibitor -6.7%, FBPA Giardia inh 3.0% and Sm TGR block 3.4%.
`O=C1NCCCN1Cc1ccc(F)cc1` gave RE007 growth inh -4.5%, LmPK inhibitor 7.2%, TbPYK inhibitor -1.9%, FBPA Giardia inh -0.3% and Sm TGR block -15.1%.
CCOc1cc(/C=N/NC(=O)C(=O)NC2CC2)cc(Br)c1O was read as RE007 growth inh 0.7%, LmPK inhibitor 0.0%, TbPYK inhibitor -6.5%, FBPA Giardia inh 0.0% and Sm TGR block -2.1%.
CSc1ncc(/C=C2/C(=O)NC(=O)N(c3ccc(Cl)cc3)C2=O)cn1 was read as RE007 growth inh -15.2%, LmPK inhibitor 3.0%, TbPYK inhibitor -12.7%, FBPA Giardia inh -0.5% and Sm TGR block 5.62µM*.
For O=C(CCN1C(=O)/C(=C\c2ccco2)SC1=S)Nc1ccc(C(=O)O)c(O)c1 the results were RE007 growth inh -13.6%, LmPK inhibitor 3.5%, TbPYK inhibitor -15.0%, FBPA Giardia inh inconclusive and Sm TGR block 17.8µM*.
O=C(Nc1ccccc1)Nc1ccc(Cl)c(S(=O)(=O)N2CCOCC2)c1 was read as RE007 growth inh -0.3%, LmPK inhibitor 3.8%, TbPYK inhibitor 3.9%, FBPA Giardia inh -3.1% and Sm TGR block -7.1%.
Screening COc1cccc2c(=O)c3cccc(N)c3[nH]c12 returned RE007 growth inh 2.8%, LmPK inhibitor -14.1%, TbPYK inhibitor 0.1%, FBPA Giardia inh 1.77µM* and Sm TGR block -14.9%.
Screening Cc1oc(-c2ccccc2F)nc1CS(=O)CC(=O)NCc1ccccc1 (stereo unspecified) returned RE007 growth inh -6.6%, LmPK inhibitor -2.2%, TbPYK inhibitor -9.9%, FBPA Giardia inh 4.9% and Sm TGR block -20.3%.
For Cc1nc(-c2ccc(F)cc2)c(CC(=O)N2CCN(S(=O)(=O)c3cccc(Cl)c3)CC2)s1 the results were RE007 growth inh 0.0%, TbPYK inhibitor -6.0% and Sm TGR block inconclusive.
Screening Cc1nnc(SCc2nc3sc4c(c3c(=O)[nH]2)CCCC4)n(N)c1=O returned RE007 growth inh -7.6%, LmPK inhibitor 4.2%, TbPYK inhibitor -8.0%, FBPA Giardia inh -0.2% and Sm TGR block 14.1µM*.
`COc1ccc(OCCOC(=O)c2cccs2)cc1` gave RE007 growth inh inconclusive, LmPK inhibitor -9.6%, TbPYK inhibitor 5.4%, FBPA Giardia inh -6.5% and Sm TGR block -2.0%.
`CN(C)c1ccc(/C=N/NC(=O)c2ccco2)cc1` gave RE007 growth inh -26.8%, LmPK inhibitor 15.8µM*, TbPYK inhibitor -18.8%, FBPA Giardia inh -4.6% and Sm TGR block -11.5%.
For O=C(CN1C(=O)/C(=C\c2ccco2)SC1=S)Nc1ccc(O)cc1C(=O)O the results were RE007 growth inh 4.2%, LmPK inhibitor 15.7%, TbPYK inhibitor -19.0% and Sm TGR block 25.1µM*.
Screening CC/C(=N\Nc1ccccc1)c1c(O)[nH]c(=O)[nH]c1=O returned RE007 growth inh 22.2%, LmPK inhibitor 3.6%, TbPYK inhibitor -2.3%, FBPA Giardia inh 3.6% and Sm TGR block 4.6%.
Cc1ccc(-n2c(O)c(C=NCc3ccco3)c(=O)[nH]c2=S)cc1C was read as RE007 growth inh 1.7%, LmPK inhibitor 10.9%, TbPYK inhibitor 3.6%, FBPA Giardia inh inconclusive and Sm TGR block 10µM*.
Screening CCOc1cc(/C=N/NC(=O)C(N)=O)cc(Br)c1O returned RE007 growth inh -5.4%, LmPK inhibitor -4.1%, TbPYK inhibitor -8.0%, FBPA Giardia inh -0.5% and Sm TGR block 50.1µM*.
`COc1ccc(C(=O)NC(=S)NCc2ccco2)cc1Br` gave RE007 growth inh -26.6%, LmPK inhibitor 2.5%, TbPYK inhibitor 9.1% and Sm TGR block 50.1µM*.
